Assay results as given in ChEMBL document CHEMBL3433997, “St. Jude Leishmania screening dataset” (2016).

The compounds below were run against Solute carrier family 2, facilitated glucose transporter member 1 (Homo sapiens) (UniProt P11166) (assay: ST_JUDE_LEISH: Cytotoxicity at 2uM final concentration against transgenic Leishmania Mexicana promastigotes LmGLUT1 that are glucose transport deficient and complemented with the human glucose transporter GLUT1. Activity is measured by DNA content using SYBR green in vitro).
Assay type: functional

Sequence of Solute carrier family 2, facilitated glucose transporter member 1 (Homo sapiens) (P11166 whole entry): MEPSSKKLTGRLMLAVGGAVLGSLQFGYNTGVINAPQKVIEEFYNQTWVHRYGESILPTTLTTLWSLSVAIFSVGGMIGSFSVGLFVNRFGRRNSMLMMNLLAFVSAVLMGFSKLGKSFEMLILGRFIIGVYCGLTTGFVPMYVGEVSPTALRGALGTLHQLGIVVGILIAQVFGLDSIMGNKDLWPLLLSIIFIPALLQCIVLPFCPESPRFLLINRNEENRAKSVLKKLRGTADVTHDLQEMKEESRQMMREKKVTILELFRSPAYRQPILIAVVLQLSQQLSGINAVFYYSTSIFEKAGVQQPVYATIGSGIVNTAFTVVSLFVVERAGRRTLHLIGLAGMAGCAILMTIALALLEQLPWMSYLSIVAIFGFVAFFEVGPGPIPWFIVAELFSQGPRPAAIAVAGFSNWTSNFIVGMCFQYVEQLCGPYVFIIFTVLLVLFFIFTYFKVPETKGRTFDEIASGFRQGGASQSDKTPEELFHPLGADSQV

Row | SMILES | inhibition [%]
1 | O=C(Nc1cccnc1)c1ccc(-c2cc3ccncc3cc2OC2CCNCC2)s1 | 2.38
2 | Oc1ccc(Nc2ccnc3cc(Cl)ccc23)cc1 | 3.83
3 | Cc1sc2ccc(Cl)cc2c1S(=O)(=O)Nc1ccc2nccc(N3CC(C)NC(C)C3)c2c1 (centres undefined) | 3.66
4 | CN1CCN(c2ccnc3cc4c(cc23)N(C(=O)Nc2ccc3c(c2)CCCC3=O)CC4)CC1 | 1.37
5 | O=C(NCc1ccc(Cl)c(Cl)c1)c1ccc(-c2nc3ccc(Cl)cc3[nH]2)cc1 | 4.45
6 | CC1(C)N=C(N)N=C(N)N1OCc1cccc(C#N)c1 | 2.81
7 | COc1cc(-c2[nH]c(-c3ccc(OCCN(C)C)cc3)cc2-c2ccncc2)ccc1Cl | 1.46
8 | NOCCCOc1ccccc1 | 0.04
9 | CCCCCN1CCC(NS(=O)(=O)c2cccc(C(=O)Nc3ccc(C(F)(F)F)cc3)c2)C1 (centres undefined) | 1.64
10 | CNC(=O)C1Cc2c([nH]c3cc(Cl)ccc23)C2(CCN(CCc3ccccc3)CC2)N1 (centres undefined) | 0.42
11 | CCC(C)c1ccc(NC(=O)c2ccc(S(=O)(=O)Nc3ccc(OC)c(N4CCN(CC5CC5)CC4)c3)cc2)cc1 (centres undefined) | 1.59
12 | COc1cc(C)c(NC(=O)c2cccc3c(=O)c(C)c(-c4ccccc4)oc23)cc1OC | 6.49
13 | Cc1nc(-c2nc(N3CCC(O)CC3)ncc2-c2ccsc2)sc1C | -1.86
14 | CC(C)(CNCc1cccc(Oc2cccc(C(F)(F)F)c2)c1)c1nc(-c2ccnc(N)n2)c(-c2ccc(Cl)c(O)c2)[nH]1 | 6.03
15 | COc1cccc(-c2nn(C)c3sc(C(=O)NCCN4CCN(c5ccccc5F)CC4)cc23)c1 | -0.88
16 | Cc1nc(-c2cccc(C(=O)NC3CCC(CCN4CCc5ccc(-c6cccnc6)cc5CC4)CC3)c2)no1 (centres undefined) | 11.5
17 | CC(C)N1CCC(NC(=O)N2CCCN(c3ncnc4cc(-c5ccccc5)sc34)CC2)CC1 | 2.91
18 | FC(F)(F)c1ccc2[nH]c(-c3ccc(-c4cccc(CN5CCCCC5)c4)cc3)nc2c1 | 2.89
19 | CC(C)COc1ccc(Cl)cc1Cc1ccc(-c2nc3cc(N4CCN(C)CC4)ccc3[nH]2)o1 | 4.56
20 | O=C(/C=C/c1ccc(Cl)c(Cl)c1)N1CCC(CCN2CCc3[nH]c4ccccc4c3C2)CC1 | 12.4
21 | CNc1ccc(CNCc2ccc(-c3ccc(-c4nc5cc(F)ccc5[nH]4)cc3)cc2)cc1 | 3.2
22 | Nc1ccc(-c2nc3c(ccc4ccccc43)[nH]2)cc1 | 2.25
23 | CCCCNC[C@@H](O)[C@H](Cc1ccccc1)NC(=O)c1cc2c3c(c1)c(CC)cn3CCS(=O)(=O)N2C | 2.53
24 | O=C(Nc1ccc(OC2CCN(Cc3ccco3)CC2)c(Cl)c1)c1ccc2ncccc2c1 | 4.38

What follows are compounds tested against Hexose transporter 1 (Plasmodium falciparum) (UniProt O97467) (assay: ST_JUDE_LEISH: Cytotoxicity at 2uM final concentration against transgenic Leishmania Mexicana promastigotes LmPfHT that are glucose transport deficient and complemented with the Plasmodium falciparum hexose transporter. Activity is measured by DNA content using SYBR green in vitro).
Assay type: functional

Row | SMILES | inhibition [%]
25 | COc1cccc(CC(=O)NC2CCN(c3ccnc4cc(Cl)ccc34)C2)c1 (centres undefined) | -0.46
26 | CN(Cc1cccc(O)c1)C1CCCN(c2cc(NC(=O)c3ccc(F)cc3)ccn2)C1 (centres undefined) | 6.05
27 | COc1ccc(NC(=O)CCNc2cc(C)nc(NCc3ccccc3C)n2)cc1 | 5.4
28 | COc1cccc(CN2CCCN(Cc3cccc(NC(=O)c4ccc(Cl)c(Cl)c4)c3)CC2)c1 | -0.94
29 | O=C(CNC1CCCCC1)Nc1cccc(C(=O)Nc2cccc(C(F)(F)F)c2)c1 | -0.66
30 | CSc1ccc(CN2CCC(NC(=O)c3ccc(-c4cccc(Cl)c4)s3)CC2)cc1 | 6.28
31 | CCN(CC)CCNc1nccc(N(C)c2ccc(NC(=O)Nc3cc(C(F)(F)F)ccc3F)cc2)n1 | 2.93
32 | Cc1cc(NCCCOc2ccc(Cl)cc2)nc(NCc2ccccc2)n1 | 11.1
33 | CC(C)C(NC(=O)Cc1cccc2ccccc12)C(=O)Nc1cccc(C#N)c1 (centres undefined) | 3.27
34 | O=C(Nc1ccc(Cl)c(C(F)(F)F)c1)c1ccc(Cl)c([N+](=O)[O-])c1 | 3.41
35 | N=C(N)c1ccc(NCc2cccc(C(=O)O)c2)cc1 | 1.06
36 | Cc1c(-c2cccc(C(C)(C)NC3CCN(Cc4ccccc4)CC3)c2)cnc(N)c1C | 0.02
37 | CC[C@H](C)CNC(=O)c1cccc(-c2cccc(CNCC3CNCCCO3)c2)n1 (some centres undefined) | -0.61
38 | COc1cc2nc(N3CCC(CNC(=O)c4ccc(C(C)=O)cc4)CC3)nc(N)c2cc1OC | 2.18
39 | O=C(/C=C/c1ccc(I)cc1)NCCCCCN1CCC(c2c[nH]c3ccccc23)CC1 | 1.79
40 | O=C(Cn1c(CCc2cccc(F)c2F)cc(=O)c2cccnc21)N(CCn1ccnc1)Cc1ccc(-c2ccc(C(F)(F)F)cc2)cc1 | 1.8
41 | O=C(Nc1cccnc1)c1ccc(-c2cc3ccncc3cc2OC2CCNCC2)s1 | 2.54
42 | Oc1ccc(Nc2ccnc3cc(Cl)ccc23)cc1 | 4.67
43 | Cc1sc2ccc(Cl)cc2c1S(=O)(=O)Nc1ccc2nccc(N3CC(C)NC(C)C3)c2c1 (centres undefined) | 4.16
44 | CN1CCN(c2ccnc3cc4c(cc23)N(C(=O)Nc2ccc3c(c2)CCCC3=O)CC4)CC1 | 1.56

Row | SMILES | inhibition [%]
45 | O=C(NCc1ccc(Cl)c(Cl)c1)c1ccc(-c2nc3ccc(Cl)cc3[nH]2)cc1 | 9.23
46 | CC1(C)N=C(N)N=C(N)N1OCc1cccc(C#N)c1 | 0.82
47 | COc1cc(-c2[nH]c(-c3ccc(OCCN(C)C)cc3)cc2-c2ccncc2)ccc1Cl | 1.55
48 | NOCCCOc1ccccc1 | -0.12
49 | CCCCCN1CCC(NS(=O)(=O)c2cccc(C(=O)Nc3ccc(C(F)(F)F)cc3)c2)C1 (centres undefined) | 1.94
50 | CNC(=O)C1Cc2c([nH]c3cc(Cl)ccc23)C2(CCN(CCc3ccccc3)CC2)N1 (centres undefined) | 1.39
51 | CCC(C)c1ccc(NC(=O)c2ccc(S(=O)(=O)Nc3ccc(OC)c(N4CCN(CC5CC5)CC4)c3)cc2)cc1 (centres undefined) | -0.83
52 | COc1cc(C)c(NC(=O)c2cccc3c(=O)c(C)c(-c4ccccc4)oc23)cc1OC | -0.38
53 | Cc1nc(-c2nc(N3CCC(O)CC3)ncc2-c2ccsc2)sc1C | -1.39
54 | CC(C)(CNCc1cccc(Oc2cccc(C(F)(F)F)c2)c1)c1nc(-c2ccnc(N)n2)c(-c2ccc(Cl)c(O)c2)[nH]1 | 6.79
55 | COc1cccc(-c2nn(C)c3sc(C(=O)NCCN4CCN(c5ccccc5F)CC4)cc23)c1 | 2.01
56 | Cc1nc(-c2cccc(C(=O)NC3CCC(CCN4CCc5ccc(-c6cccnc6)cc5CC4)CC3)c2)no1 (centres undefined) | 2.55
57 | CC(C)N1CCC(NC(=O)N2CCCN(c3ncnc4cc(-c5ccccc5)sc34)CC2)CC1 | 2.28
58 | FC(F)(F)c1ccc2[nH]c(-c3ccc(-c4cccc(CN5CCCCC5)c4)cc3)nc2c1 | 2.01
59 | CC(C)COc1ccc(Cl)cc1Cc1ccc(-c2nc3cc(N4CCN(C)CC4)ccc3[nH]2)o1 | 1.63
60 | O=C(/C=C/c1ccc(Cl)c(Cl)c1)N1CCC(CCN2CCc3[nH]c4ccccc4c3C2)CC1 | 5.55
61 | CNc1ccc(CNCc2ccc(-c3ccc(-c4nc5cc(F)ccc5[nH]4)cc3)cc2)cc1 | -0.46
62 | Nc1ccc(-c2nc3c(ccc4ccccc43)[nH]2)cc1 | 1.85
63 | CCCCNC[C@@H](O)[C@H](Cc1ccccc1)NC(=O)c1cc2c3c(c1)c(CC)cn3CCS(=O)(=O)N2C | 4.07
64 | O=C(Nc1ccc(OC2CCN(Cc3ccco3)CC2)c(Cl)c1)c1ccc2ncccc2c1 | 2.97
